aSyn tox rescue: rescues yeast growth from alpha-synuclein toxicity; S. cerevisiae alpha-synuclein toxicity rescue, BacTiter-Glo growth, 24 h; Potency, µM (titrated, usually from 46.1 µM), most hits filed as activators; 94,000 tested, 0.02% active; active = well fitted activation curve with a large enough effect; also: 0% is about no effect
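Growth restoration measured by BacTiter-Glo luminescence after 24 hr at 30 deg C; alpha-synuclein yeast, raffinose-pregrown to mid-log, were added at OD600=0.02 in galactose medium onto pinned compounds.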
* = called active by the depositor. The entries come from a sample that favours hits as a whole. Potency is read from the fitted curve at half-maximal effect.

For O=C(NCc1ccccc1Cl)c1ccc(NC(=O)N2CCSc3ccccc32)cc1 the results were aSyn tox rescue inactive.
For CC(C)COc1ccc(C(=O)Nc2onc3c2CCCC3)cc1 the results were aSyn tox rescue inactive.
For CCOc1ccc(NC(=O)CC2C(=O)N(c3ccccc3)C(=O)N2Cc2ccc3c(c2)OCO3)cc1 (configuration not stated) the results were aSyn tox rescue inactive.
For Cc1ccc(C)c(S(=O)(=O)c2nnn3c2nc(Nc2ccc(F)c(Cl)c2)c2sccc23)c1 the results were aSyn tox rescue inactive.
Screening COc1cccc2c1cc1c(=O)n(CC(=O)N3CCN(c4cccc(C(F)(F)F)c4)CC3)nc(C)n12 returned aSyn tox rescue inactive.
`Cc1ccc(NC(=O)Cn2c(=O)oc3cc(S(=O)(=O)NCc4ccccc4)ccc32)cc1` gave aSyn tox rescue inactive.
CC(=O)Nc1nonc1-c1nnc(SCc2ccccc2Cl)n1C was read as aSyn tox rescue inactive.
For COc1ccc(Cn2c(C(=O)O)c(CNCCc3ccccc3Cl)c3ccc(C)cc32)cc1 the results were aSyn tox rescue inactive.
Screening Cc1nc2nc(SCC(=O)NC(C)c3ccccc3)nn2c(C)c1Cc1c(F)cccc1Cl (configuration not stated) returned aSyn tox rescue inactive.
CCOC(=O)Cc1ccc(NC(=O)N2CC(CC)Oc3ccccc32)cc1 (configuration not stated) was read as aSyn tox rescue inactive.
`COC(=O)C1=C(C)NC(=O)C1(NC(=O)c1ccc(Cl)cc1)C(F)(F)F` (configuration not stated) gave aSyn tox rescue inactive.
COc1cc(-c2nc3cnccn3c2Nc2ccc(C(C)C)cc2)ccc1O was read as aSyn tox rescue inactive.
For CC(C)c1ccc(Nc2c(-c3ccccc3O)nc3cnccn23)cc1 the results were aSyn tox rescue 22µM*.
COc1ccc(N2CCN(S(=O)(=O)CCNC(=O)c3ccc(OC(C)C)cc3)CC2)cc1 was read as aSyn tox rescue inactive.
`CCc1ccc(OC(C)c2nc(-c3ccc(-n4cccc4)cc3)no2)cc1` (configuration not stated) gave aSyn tox rescue inactive.
For COc1ccc(NC(=O)c2c(NCc3ccc(N(C)C)cc3)sc3c2CCC3)cc1 the results were aSyn tox rescue inactive.
`Cc1ccn2c(Nc3ccc(C(C)C)cc3)c(-c3cccnc3)nc2c1` gave aSyn tox rescue inactive.
